According to PubChem BioAssay:
The source made the active and inactive calls.

Legend:
[1] = A549 cell viability effects, profiling panel, calcein-AM fluorescence, 48 h, basal (AID 1162); settings: higher = more signal
[2] = adipocyte viability effects, profiling panel, cell-based, 3T3-L1 adipocytes, calcein-AM fluorescence, 48 h, basal (AID 1163); settings: 3T3-L1 adipocytes viability, higher = more signal
[3] = HepG2 cell viability effects, profiling panel, calcein-AM fluorescence, 48 h, basal (AID 1164); settings: higher = more signal
[4] = MM1S cell viability effects, profiling panel, calcein-AM fluorescence, 48 h, basal (AID 1165); settings: higher = more signal;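 also: viability of MM1S multiple myeloma cells under basal unstimulated conditions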
[5] = basal RPMI8226 viability, no added stimulus, profiling panel, cell-based, calcein-AM fluorescence, 48 h, PK04 Diversity Set (AID 1166); settings: RPMI8226 myeloma viability, higher = more signal;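 also: cells grown under basal conditions without added stimulus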
[6] = basal HepG2 mitochondrial membrane potential changes, profiling panel, cell-based, JC-1 fluorescence, 24 h, 100 nL compound (AID 1167); settings: higher = more signal
[7] = basal 3T3-L1 adipocyte mitochondrial potential changes, profiling panel, cell-based, JC-1 fluorescence, 3T3-L1 adipocytes, 24 h, 100 nL compound (AID 1168); settings: JC-1 mitochondrial fluorescence, higher = more signal, called active from +8 up or from −8 down
[8] = basal RPMI8226 mitochondrial membrane potential changes, profiling panel, cell-based, JC-1 fluorescence, 24 h, 100 nL compound (AID 1169); settings: RPMI8226 myeloma, JC-1 mitochondrial potential fluorescence, higher = more signal
[9] = basal MM1S mitochondrial membrane potential changes, profiling panel, cell-based, JC-1 fluorescence, 24 h, 100 nL compound (AID 1170); settings: higher = more signal
[10] = A549 lung cancer cell viability effects, profiling panel, resazurin fluorescence, 24 h, PK04 Diversity Set (AID 1171); settings: higher = more signal, called active from +8 up or from −8 down
Also: test concentration not given here.

Row | Compound | z-score [1] | z-score [2] | z-score [3] | z-score [4] | z-score [5] | z-score [6] | z-score [7] | z-score [8] | z-score [9] | z-score [10]
1 | CCCCN1CC=CC23O[C@@H]4/C=C\CCCOC(=O)C4[C@H]2C(=O)N(CCCCCO)[C@@H]3C1=O (stereo not given in full) | -0.234 | 1.14 | -0.195 | 1.46 | 0.0001 | -0.327 | 0.783 (inactive) | 0.163 | -0.0801 | 0.356 (inactive)
2 | CCN(CC)c1ccc(N2CC=CC34O[C@@H]5C=CCOC(=O)[C@@H]5[C@H]3C(=O)N(CCCCCCO)[C@@H]4C2=O)cc1 (stereo not given in full) | -0.705 | 0.839 | -0.0976 | 1.4 | 0.922 | 0.554 | 1.21 (inactive) | 0.267 | -0.72 | 1.37 (inactive)
3 | CC1CC/C=C\[C@H]2OC34C=CCN(Cn5nnc6ccccc65)C(=O)[C@H]3N(CCCCCO)C(=O)[C@@H]4C2C(=O)O1 (stereo not given in full) | -0.306 | 0.393 | -0.841 | 1.4 | -0.0074 | 0.944 | 0.516 (inactive) | 0.727 | -0.124 | 0.411 (inactive)
4 | CO[C@H]1O[C@H](CO)[C@@H](OC(=O)Nc2cccc(F)c2)[C@H](OC(=O)Nc2ccccc2)[C@H]1OC(=O)Nc1ccccc1 | -2.2 | 1.33 | -2.94 | -1.53 | -4.26 | -0.389 | 0.518 (inactive) | -1.33 | -0.561 | -3.72 (inactive)
5 | O=C1C[C@@](C(=O)NCc2ccccc2)(c2ccc([N+](=O)[O-])cc2)[C@@H](c2ccc(CO)cc2)N1CC12CC3CC(CC(C3)C1)C2 | -0.702 | 0.0687 | -0.487 | -2.81 | -4.32 | 2.17 | 0.112 (inactive) | -0.552 | -1.2 | -3.09 (inactive)
6 | CC(=O)Nc1cc(Br)ccc1C(=O)NCc1ccccc1 | -0.196 | 0.814 | -0.0731 | -0.0267 | 0.0237 | -0.56 | -0.907 (inactive) | 0.782 | 1.25 | 0.14 (inactive)
7 | CC(C)[Si](C#CCCCC#N)(O[C@H](c1ccccc1)c1cn(Cc2cccc(Cl)c2)nn1)C(C)C | -1.13 | -0.75 | -0.626 | -0.883 | -4.19 | 6.65 | -0.108 (inactive) | -0.882 | -1.56 | 0.268 (inactive)
8 | C=CCNC(=O)[C@@H]1[C@H]2C(=O)O[C@H](c3ccccc3)[C@H](c3ccccc3)N2[C@H](c2ccc(OCCO)cc2)[C@@]12C(=O)N(C(=O)OCCOC)c1ccc(C#CCNC(N)=O)cc12 | -0.0901 | 0.488 | 0.219 | 0.911 | -1.6 | -0.734 | 0.648 (inactive) | -0.888 | 0.679 | -0.271 (inactive)
9 | COc1ccc(CCNC(=O)[C@@]2(c3ccc([N+](=O)[O-])cc3)CC(=O)N(CC34CC5CC(CC(C5)C3)C4)[C@@H]2c2ccc(CO)cc2I)cc1 | -0.68 | 0.475 | -1.36 | -2.44 | -3.68 | 2 | 0.1 (inactive) | -0.973 | -0.571 | -2.16 (inactive)
10 | C=CCOC(=O)[C@H]1[C@@H]2C(=O)O[C@@H](c3ccccc3)[C@@H](c3ccccc3)N2[C@@H](c2ccc(OCCOC(=O)[C@@H]3C[C@@H]4C(=O)N5CCC[C@H]5C(=O)N4[C@@H]3c3cccc(OCCO)c3)cc2)[C@]12C(=O)Nc1ccc(I)cc12 | -1.06 | 0.997 | -0.649 | -0.349 | 0.206 | -0.689 | 1.19 (inactive) | -0.643 | -0.959 | -0.476 (inactive)
11 | O=C(CS)NCCCCCNC(=O)[C@@H]1C[C@@H]2C(=O)NCC(=O)N2[C@@H]1c1ccc(O)cc1 | 0.347 | 0.136 | -1.19 | -0.403 | -0.727 | 1.14 | -0.00814 (inactive) | 0.852 | 0.158 | -1.31 (inactive)
12 | C=CC[C@@]1(C(=O)N2CCCCC2)N=C(c2ccc(OCCCO)cc2)O[C@@H]1c1ccccc1N=[N+]=[N-] | -0.637 | 2.03 | -0.441 | -1.23 | -2.71 | 1.02 | 1.21 (inactive) | -0.982 | -1.66 | -1.5 (inactive)
13 | C=CCC(OC(C)=O)[C@@H]1[C@@H](N(Cc2ccc(-c3cccc(C(F)(F)F)c3)o2)C(=O)Cc2ccc(OC)cc2)c2cc(OCCCO)ccc2N1C(=O)c1ccc2ccccc2c1 (stereo not given in full) | -0.138 | 1.13 | -0.589 | 0.269 | -0.738 | 2.15 | -0.75 (inactive) | -0.442 | 0.675 | -0.186 (inactive)
14 | COc1cc2c(cc1OC)CN(C(=O)[C@H]1[C@@H]3C(=O)O[C@@H](c4ccccc4)[C@@H](c4ccccc4)N3[C@@H](c3ccccc3OCCO)[C@]13C(=O)Nc1ccc(C#CCCO)cc13)CC2 | 0.228 | -0.538 | -0.368 | -0.217 | -0.33 | -0.641 | 0.451 (inactive) | -0.377 | -0.96 | 0.426 (inactive)
15 | CC(C)[C@@H](C(=O)O)n1cc(C2(O)CCCCC2)nn1 | 0.566 | 1.51 | -0.294 | 0.248 | 0.215 | 0.727 | 0.639 (inactive) | -0.302 | -0.394 | 0.194 (inactive)
16 | OCC1C=C(/C=C/c2ccccc2)CN1Cc1ccccc1Br (stereo not given) | -0.58 | 1.21 | 0.0668 | -3.2 | -3.64 | 1.35 | 0.401 (inactive) | -0.923 | -1.87 | -0.535 (inactive)
17 | O=C(NC1CC1)[C@@H]1c2ccccc2C(=O)N(C2Cc3ccccc3C2)[C@H]1c1ccc(CO)cc1 | 0.201 | 0.526 | 0.116 | 0.62 | -0.987 | 2.96 | 0.832 (inactive) | 0.0519 | 0.339 | 0.888 (inactive)
18 | CC#CC(=O)Oc1ccc(Br)cc1C=CC(=O)OCC | -2.1 | -1.04 | -2.88 | -3.18 | -4.08 | -1.65 | -0.315 (inactive) | -0.583 | -1.84 | -0.685 (inactive)
19 | COc1ccc(C(O)C2C=CC3C(=O)N(C)C(=O)C3N2N(c2ccccc2)c2ccccc2)c2ccccc12 (stereo not given) | -0.303 | -1.6 | 0.943 | 0.149 | 0.2 | -0.979 | -0.14 (inactive) | 0.545 | -0.67 | -0.738 (inactive)
20 | COc1ccc([Si](C)(C)[C@@H]2[C@@H](CC(=O)N3Cc4ccccc4C[C@H]3CO)O[C@]3(C(=O)N(Cc4cccc(N5CCC5=O)c4)c4ccccc43)[C@H]2C)cc1 | -0.598 | 0.832 | -0.16 | -2.1 | -2.55 | -0.372 | 1.33 (inactive) | -0.755 | -1.16 | -1.38 (inactive)
21 | COC(=O)c1c2oc(c1C(=O)OC)C(=O)N[C@@H](C(C)C)Cn1cc(nn1)C1(CCCCC1)NC(=O)N[C@H](CO)CC2 | 1.31 | -0.32 | 0.0744 | -0.11 | 0.823 | 1.62 | 0.024 (inactive) | -0.159 | 0.3 | 1.15 (inactive)
22 | CCOC(=O)C[C@H]1[C@H](OC(=O)c2ccc(C(=O)c3ccccc3)cc2)[C@@H](NC(=O)Cc2ccc(OC)cc2)c2cc(OCCCO)ccc2N1C(=O)c1ccc2ccccc2n1 | 1.33 | -0.121 | 0.493 | -0.854 | -0.614 | 0.658 | 2.22 (inactive) | -0.234 | 0.567 | -0.383 (inactive)
23 | COC(=O)C(CC#Cc1ccc2c(c1)[C@]1(C(=O)N2)[C@H](c2ccccc2OCCO)N2[C@H](c3ccccc3)[C@H](c3ccccc3)OC(=O)[C@H]2[C@@H]1C(N)=O)C(=O)OC | -0.387 | 0.395 | -4.39 | -3.38 | -4.56 | -2.46 | 3.28 (inactive) | -1.18 | -2.09 | -1.01 (inactive)
24 | O=C(O)[C@@]1(CCS(=O)(=O)c2ccccc2)N=C(c2ccc(OCCCO)cc2)O[C@H]1c1ccccc1 | -0.932 | 0.784 | -0.258 | -0.839 | -1.04 | 0.591 | -0.249 (inactive) | -0.178 | -0.51 | 0.761 (inactive)
25 | O=C(NCCN1CCOCC1)[C@@H]1c2ccccc2C(=O)N(Cc2cc(C(F)(F)F)cc(C(F)(F)F)c2)[C@H]1c1ccc(CO)cc1 | 1.79 | -0.587 | 1.82 | 0.266 | -0.0119 | 2.85 | 0.252 (inactive) | -0.021 | -0.227 | 0.0288 (inactive)
26 | C=CCOC(=O)[C@H]1[C@@H]2C(=O)O[C@@H](c3ccccc3)[C@@H](c3ccccc3)N2[C@@H](c2ccc(OCCOC(=O)[C@H]3C[C@H]4C(=O)N[C@@H](CCCCN(C)C)C(=O)N4[C@H]3c3cccc(OCCO)c3)cc2)[C@]12C(=O)Nc1ccc(I)cc12 | -0.226 | -0.512 | 1.22 | -2.14 | -1.82 | -1.92 | -1.13 (inactive) | -0.157 | -0.465 | 0.477 (inactive)
27 | COc1ccc(C(=O)Nc2ccc(CN3C(=O)[C@]4(O[C@H](CC(=O)N5CCC[C@H]5CO)[C@@H]([Si](C)(C)c5ccc(OC)cc5)[C@@H]4C)c4ccccc43)cc2)cc1 | -1.14 | 0.362 | -4.53 | -2.83 | -4.35 | -2.48 | -0.0307 (inactive) | -1.09 | -2.1 | -1.98 (inactive)
28 | CCCCCCc1nc(-c2ccc(-c3ccc(Cl)c(Cl)c3)o2)c(C)c2c1[Si](C(C)C)(C(C)C)OC2 | -2.55 | 0.438 | -1.55 | -3.25 | -4.25 | -3.26 | 0.113 (inactive) | -0.977 | -1.68 | -0.312 (inactive)
29 | COC(=O)[C@@]1(Cc2ccccc2)[C@H]2c3cc(C(=O)N4CCCC4)n(Cc4c(CO)[nH]cc(C)c4=O)c3C[C@H]2CN1C(=O)c1ccccc1 | -1.45 | -0.412 | -0.844 | -0.662 | -2.04 | -0.401 | -0.276 (inactive) | -0.797 | -0.444 | 0.739 (inactive)
30 | CN(C)CCCCCCNC(=O)[C@@H]1C[C@@H]2C(=O)N[C@@H](CCCC[N+](C)(C)C)C(=O)N2[C@@H]1c1ccc(O)cc1 | -0.974 | 0.334 | -0.646 | -1.51 | 0.131 | -0.108 | -0.302 (inactive) | 0.185 | -0.313 | -0.994 (inactive)
